Test results from PubChem BioAssay (EPA / NIEHS).
Active and inactive are the calls of the source. Rule for the calls: active = hit-call score of the fitted dose curve at least 0.9, where 1 is the maximum; inactive = score below 0.9.

assay: APR_HepG2_MitoMass_1hr: Apredica 1-hour HepG2 Assay for Mitochondrial Mass (AID 2282674); conditions: high-content imaging, actives raise or lower the signal
Description: APR_HepG2_1hr is a cell-based, multiplexed-readout assay that uses HepG2, a human liver cell line, with measurements taken at 1 hour after chemical dosing in a 384-well plate.APR_HepG2_MitoMass_1hr is one of 10 assay component(s) measured or calculated from the APR_HepG2_1hr assay. It is designed to make measurements of cell phenotype, a form of morphology reporter, as detected with fluorescence intensity signals by HCS Fluorescent Imaging technology.Data from the assay component APR_HepG2_MitoMass_1hr was analyzed into 1 assay endpoint. This assay endpoint, APR_HepG2_MitoMass_1hr, was analyzed with bidirectional fitting relative to DMSO as the negative control and baseline of activity. Using a type of morphology reporter, gain or loss-of-signal activity can be used to understand changes in the signaling. Furthermore, this assay endpoint can be referred to as a primary readout, because this assay has produced multiple assay endpoints where this one serves a signaling function. To generalize the intended target to other relatable targets, this assay endpoint is annotated to the cell morphology intended target family, where the subfamily is organelle conformation.
Cells were treated with dimethyl sulfoxide (DMSO) as a solvent control at a final concentration of 0.5% v/v or with compounds in DMSO with a resulting final DMSO concentration of 0.5% v/v. Compound treatment was done at concentrations of 0.39, 0.78, 1.56, 3.12, 6.24, 12.5, 25, 50, 100, and 200 uM in duplicate on each plate. Cells were treated with compounds for 1, 24, or 72 hr. Carbonyl […] m-chloro-phenylhydrazone (CCCP) and taxol were used as positive controls for mitochondrial function and cytoskeletal stability, respectively; DMSO served as the negative control for this experiment. Cells were fixed by the direct addition of 50 uL formaldehyde in Hank's Balanced Salt Solution (HBSS) to a final concentration of 3.7%. After incubation in the fixation medium for 30 min at room temperature (293-298 K), cells were rinsed twice with HBSS and treated with cell permeabilization buffer (16 uL of 0.5% Triton X-100) for 10 min at room temperature (293-298 K) before labeling. For mitochondrial membrane potential and mitochondrial measurements, pre-fixed cells were incubated with 50 uL of MitoTracker Red CMXRos (Invitrogen) at a concentration of 250 nM for 30 min before fixation. In the remaining cases, post-fixed cells were labeled by incubation with a multiplexed mixture of primary antibodies in HBSS for 60 min at room temperature (293-298 K) to detect immunoreactivity of c-Jun (1:500), phospho-histone H3 (1:100), phospho-histone H2A.x (1:200), p53 (1:400), alpha-tubulin (1:200) and Hoechst 33342 (2 ug/mL). Cells were labeled for multiplexed imaging on two separate plates: a) Hoechst 33342, MitoTracker Red, phospho-histone H3, and alpha-tubulin, and b) Hoechst 33342, phospho-histone H2A.x, and c-Jun. A final rinse with HBSS (50 uL) was performed before analysis. The primary and secondary antibodies for the proteins were phospho-histone H3 (rabbit anti-phospho-histone H3 and FITC-donkey anti-rabbit IgG), phospho-histone H2A.x (mouse anti-phospho-histone H2A.x and FITC-donkey anti-mouse IgG), c-Jun (rabbit anti-phospho-c-Jun and Cy3-donkey anti-rabbit IgG), p53 (sheep anti-p53 and Cy5-donkey anti-sheep IgG), alpha-tubulin (mouse anti-alpha-tubulin and Cy5-donkey anti-mouse IgG). These antibodies are available as the CellCiphr HepG2 assay kit (Millipore).Digital images of each well were captured using a Cellomics ArrayScan VTI (Thermo Scientific Cellomics) (0.8 NA objective, 0.63x optical coupler, and XF-93 filter set) at 20x magnification. The images were acquired using the autofocus feature of the ArrayScan instrument, which entails the following steps. First, the camera focuses on channel 1 (Hoechst 33342), where nuclei are identified. Second, a Z offset of 1 um is used for capturing mitochondria (MitoTracker Red). Third, a Z offset of -2 um is used for capturing the cytoskeleton (tubulin). […]

SMILES | outcome | AC50
CCN(Cc1c(F)cccc1Cl)c1c([N+](=O)[O-])cc(C(F)(F)F)cc1[N+](=O)[O-] | inactive | –
CCN(CC)C(=O)c1cccc(C)c1 | inactive | –
COc1c(Cl)ccc(Cl)c1C(=O)O | inactive | –
CCOC(=O)NCCOc1ccc(Oc2ccccc2)cc1 | inactive | –
OB(O)O | inactive | –
CCCCOC(=O)[C@@H](C)Oc1ccc(Oc2ccc(C(F)(F)F)cn2)cc1 | inactive | –
S=C([S-])NCCNC(=S)[S-].[Mn+2] | inactive | –
CCCCC(CC)COC(=O)c1ccccc1C(=O)O (stereo not given) | inactive | –
COC(=O)c1ccc(CNS(C)(=O)=O)cc1S(=O)(=O)NC(=O)Nc1nc(OC)cc(OC)n1 | inactive | –
O=C(Nc1ccc([N+](=O)[O-])cc1Cl)c1cc(Cl)ccc1O | inactive | –
CCCCCOC(=O)COc1cc(N2C(=O)C3=C(CCCC3)C2=O)c(F)cc1Cl | inactive | –
COC(=O)c1ccccc1S(=O)(=O)NC(=O)Nc1nc(OC(F)F)cc(OC(F)F)n1 | inactive | –
CC(C)(c1ccc(O)cc1)c1ccc(O)cc1 | inactive | –
CCOC(=O)COc1cc(-n2ncc(C(F)(F)F)c(C)c2=O)c(F)cc1Cl | inactive | –
CCNc1nc(N)nc(Cl)n1 | inactive | –
Oc1ccc(C(c2ccc(O)cc2)C(Cl)(Cl)Cl)cc1 | inactive | –
C=CCOC(Cn1ccnc1)c1ccc(Cl)cc1Cl (stereo not given) | inactive | –
CC1(C)C(C=C(Cl)Cl)C1C(=O)OCc1cccc(Oc2ccccc2)c1 (stereo not given) | inactive | –
COC(=O)c1ccccc1C(=O)O | inactive | –
CCOC(=O)C(C)Oc1ccc(Oc2cnc3cc(Cl)ccc3n2)cc1 (stereo not given) | inactive | –

SMILES | outcome | AC50
COC(=O)c1c(Cl)nn(C)c1S(=O)(=O)NC(=O)Nc1nc(OC)cc(OC)n1 | inactive | –
CN(C)C(=O)Nc1ccc(Cl)c(Cl)c1 | inactive | –
O=C(O)C1(C(=O)Nc2ccc(Cl)cc2Cl)CC1 | inactive | –
COc1nc(C)nc(NC(=O)NS(=O)(=O)c2ccccc2OCCCl)n1 | inactive | –
CCCOC(=O)NCCCN(C)C | inactive | –
CCCN(CCC)c1c([N+](=O)[O-])cc(C(F)(F)F)c(N)c1[N+](=O)[O-] | – | 158 µM (active)
c1ccc2[nH]c(-c3cscn3)nc2c1 | inactive | –
CCCCOC(=O)C(C)Oc1ccc(Oc2ccc(C(F)(F)F)cn2)cc1 (stereo not given) | inactive | –
CCCN(CCC)C(=O)SCC | inactive | –
CCC(C)OC(=O)N1CCCCC1CCO (stereo not given) | inactive | –
COC(=O)c1ccc(I)cc1S(=O)(=O)NC(=O)Nc1nc(C)nc(OC)n1 | inactive | –
c1ccc(Nc2ccccc2)cc1 | inactive | –
CC(C)(C)[C@@H](O)[C@@H](Cc1ccc(Cl)cc1)n1cncn1 | inactive | –
S=C(S)NCCNC(=S)S.[Mn+2].[S-]C([S-])=NCCN=C([S-])[S-].[Zn+2] | inactive | –
CCCCC(CC)CN1C(=O)C2C3C=CC(C3)C2C1=O (stereo not given) | inactive | –
CCOC(=O)C(C)Oc1ccc(Oc2nc3ccc(Cl)cc3o2)cc1 (stereo not given) | inactive | –
CCSC(=O)N(CC(C)C)CC(C)C | inactive | –
CCC(O)=C1C(=O)CC(C(=O)O)CC1=O (stereo not given) | inactive | –
CCOC(=O)[C@H](C)Oc1ccc(Oc2nc3ccc(Cl)cc3o2)cc1 | inactive | –
N#CSCSc1nc2ccccc2s1 | – | 28.1 µM (active)
